Bioassay records: PubChem, National Center for Advancing Translational Sciences (NCATS)
PI5P4K alpha inh = qHTS for Inhibitors of phosphatidylinositol 5-phosphate 4-kinase (PI5P4K); max response, %; 330,000 compounds, 1.2% hits; AID 652105, 2013; Phosphatidylinositol 5-phosphate 4-kinase type-2 alpha (Homo sapiens), P48426; PI5P4Kalpha enzyme, ADP-Glo luminescence, 60 min; stronger effect = lower value; active means max response of -50% or lower; inconclusive means between -30% and -50%; inactive means -30% or higher; further: value at the top dose of about 77 µM; on the % scale 0 is the no-effect control and ±100 the full control effect
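ADP-Glo luminescence end-point after a 60 min room-temperature kinase reaction. PI5P4Kalpha and substrate in HEPES pH 7.4 buffer with EGTA, 0.1% CHAPS and 5% DMSO; ATP at 5 microM final.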
Rango release inh = qHTS Assay for Inhibitors of RanGTP induced Rango (Ran-regulated importin-beta cargo) - Importin beta complex dissociation. Biochemical FRET Rango-importin beta, RanGTP-induced dissociation. Potency, µM (top dose mostly 46.1 µM), without a hit: top-dose activity change, negative = inhibition. 340,000 compounds, 0.071% hits. Snurportin-1 (Homo sapiens) + GTP-binding nuclear protein Ran (Homo sapiens) + Importin …; calls by dose curve; further: potency means the concentration at half of the fitted maximal effect; % of control where 0% means no effect; nearly all actives have a fitted effect of over 45% in size
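Rango (0.1 uM)–importin beta (0.25 uM) complex; RanGTP-RCC1 trigger; 45 min RT; CFP/YFP FRET read.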
KAT2A inh = qHTS Assay for Inhibitors of GCN5L2; GCN5L2 HAT assay, ThioGlo1 CoA-SH fluorescence; Potency, µM (doses to about 58.9 µM), inactives show at the top dose activity change, negative = inhibition, most hits filed as inhibitors; 390,000 compounds, 0.21% hits; further: potency means the concentration at half of the fitted maximal effect; on the % scale 0 is the no-effect control and ±100 the full control effect
Target sequence (Q92830 whole entry, looked up): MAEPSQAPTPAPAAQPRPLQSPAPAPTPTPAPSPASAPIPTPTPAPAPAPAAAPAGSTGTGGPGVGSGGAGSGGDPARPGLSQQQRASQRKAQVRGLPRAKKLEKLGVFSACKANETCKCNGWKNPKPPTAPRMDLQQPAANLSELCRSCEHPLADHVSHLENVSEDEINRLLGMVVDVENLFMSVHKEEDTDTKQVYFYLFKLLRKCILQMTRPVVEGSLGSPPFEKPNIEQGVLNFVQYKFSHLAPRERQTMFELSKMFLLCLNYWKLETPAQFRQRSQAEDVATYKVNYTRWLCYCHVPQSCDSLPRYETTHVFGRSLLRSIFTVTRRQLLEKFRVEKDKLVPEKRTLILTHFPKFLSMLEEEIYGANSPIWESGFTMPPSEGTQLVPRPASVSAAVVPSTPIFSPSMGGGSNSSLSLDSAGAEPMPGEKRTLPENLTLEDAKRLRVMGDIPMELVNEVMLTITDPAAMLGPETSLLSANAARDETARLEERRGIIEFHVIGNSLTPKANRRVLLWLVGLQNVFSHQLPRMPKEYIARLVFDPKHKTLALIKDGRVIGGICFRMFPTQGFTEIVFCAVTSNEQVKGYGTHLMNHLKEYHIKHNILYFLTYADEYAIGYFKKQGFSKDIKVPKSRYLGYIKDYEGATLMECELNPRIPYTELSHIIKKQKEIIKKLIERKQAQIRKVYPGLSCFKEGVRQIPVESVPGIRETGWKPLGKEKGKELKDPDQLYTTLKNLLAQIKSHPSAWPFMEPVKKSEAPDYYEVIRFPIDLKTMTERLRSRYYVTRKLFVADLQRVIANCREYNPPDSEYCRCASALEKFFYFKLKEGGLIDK
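Preincubate 20nM GCN5L2 with compound 15 min, RT → add 50uM ThioGlo1 + 75uM H3(1-25) + 70uM acetyl-CoA → read fluorescence 0 and 20 min. Primary qHTS; fluorescent artifacts likely.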
PLK1 PBD inh = qHTS for Inhibitors of PLK1-PDB (polo-like kinase 1 - polo-box domain): Primary Screen; Serine/threonine-protein kinase PLK1 (Homo sapiens), P53350; Plk1 PBD binding of FITC phosphopeptide, fluorescence polarization; Potency, µM, without a hit: max response, negative = inhibition, most hits filed as inhibitors; 360,000 compounds, 2.8% hits; AID 720504, 2013; further: potency means the concentration at half of the fitted maximal effect; series mostly up to about 57 µM; on the % scale 0 is the no-effect control and ±100 the full control effect; nearly all actives have a fitted effect of over 65% in size
VDR inh = Inhibitors of the vitamin D receptor (VDR): qHTS; AID 504847, 2011; 400,000 compounds, 0.93% hits; Vitamin D3 receptor (Homo sapiens), P11473; VDR-SRC2-3 peptide fluorescence polarization, 2 h; Potency, µM, for the others: max response, negative = inhibition, most hits filed as inhibitors; further: potency means the concentration at half of the fitted maximal effect; on the % scale 0 is the no-effect control and ±100 the full control effect
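Reagent solutions, kept cold and dark, are dispensed first; compounds are then pinned in at 23 nl, plates briefly spun, and incubated 2 h at ambient temperature. Inhibition of VDR–SRC2-3 peptide binding is read by fluorescence polarization.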
Rango-impB inh = qHTS Assay for Inhibitors of Rango (Ran-regulated importin-beta cargo) - Importin beta complex formation; Rango CFP/YFP FRET sensor + importin beta, 45 min; 340,000 compounds, 0.031% hits; AID 540263, 2011; Importin subunit beta-1 (Homo sapiens), Q14974; Potency, µM (doses to about 92.2 µM), for inactives: top-dose inhibition of complex formation; calls by dose curve;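 further: potency means the concentration at half of the fitted maximal effect; 0% = DMSO wells and 100% = buffer wells lacking importin beta; nearly all actives have a fitted effect of over 15% in size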
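FRET biosensor Rango (snurportin 1 IBB between N-terminal EYFP and C-terminal Cerulean), 50 nM in PBS/1 mM DTT/0.02% Tween-20/0.1% BSA, preincubated 5 min RT with compound; 0.125 microM importin beta added, 45 min RT, CFP/YFP FRET ratio read.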
* hit, by the source's call; ? = inconclusive; · = not tested or not shown. Rows were chosen to be rich in hits. Some 3.6% of all compounds tested hit in one or more screens of this group. Unless noted, the call rests on the fitted dose curve; in most records, active means well fitted curve in the direction sought with a large enough effect; inconclusive means small, poorly fitted or top-dose-only effect, or another doubt; inactive means no such curve, though single readings can be large; an effect the other way counts as inactive or inconclusive.

SMILES | PI5P4K alpha inh | Rango release inh | KAT2A inh | PLK1 PBD inh | VDR inh | Rango-impB inh
Cc1cccc(C)c1NC(=O)C(C1CC1)n1c(=O)c(-c2ccco2)nc2ccccc21 (stereo not drawn) | ? | · | · | -29% | · | ·
O=C(O)c1cc(-c2ccc(/C=N/NC(=S)Nc3ccccc3)o2)ccc1Cl | -72* | 0% | -7% | ? | -14% | ?
CN(C)C(=S)c1ccccc1 | -19 | -1% | -9% | 21µM* | ? | 0%
C/C(=N\NC(=S)Nc1ccccc1C)c1ccc(O)cc1 | -25 | 4% | -12% | 11µM* | ? | 5%
CC(C)C[C@@H](CNCC(=O)[C@H](Cc1c[nH]c2ccccc12)NC(=O)c1[nH]cnc1C(=O)N[C@@H](C)CN)NC(=O)c1nc[nH]c1C(=O)N[C@@H](CC(=O)O)C(=O)O | -62* | -18% | · | 27µM* | ? | 1%
C=CCn1cc(/C=C2\SC(N3CCOCC3)=NC2=O)c2ccccc21 | -7 | 16µM* | ? | -10% | -4% | ?
Cc1ccc(C(=O)Nc2cccc([N+](=O)[O-])c2)cc1S(=O)(=O)Nc1cccc(C(=O)O)c1 | 9 | -4% | -18% | 15µM* | -25% | 10%
Cc1cc(/C=C(\C#N)C(=O)O)c(C)n1CC1CCCO1 (stereo not drawn) | -72* | -3% | -16% | 3µM* | ? | -2%
O=S(=O)(NCc1cccs1)c1cccc2cccnc12 | · | 18% | 4µM* | -7% | 8% | 2%
Cc1ccc(CN(CC(=O)NC2CCCC2)C(=O)CSc2nnc(COc3ccccc3)o2)cc1 | -8 | 2% | -18% | 30µM* | -16% | 4%
CCn1c(SCC(=O)Nc2cc(C)on2)nc2sc3c(c2c1=O)CCCC3 | · | 12% | -2% | -1% | 4% | -2%
COc1ccc(/C=C(\NC(=O)c2ccccc2)C(=O)NC2CCCCC2)cc1 | · | · | -4% | · | -6% | ·
COc1cc(-c2noc(CCC(=O)Nc3cc(C)ccc3C)n2)cc(OC)c1OC | · | · | 1% | · | 17% | ·
Cc1cccc(N2CCN(S(=O)(=O)c3ccc(F)c(C(=O)Nc4ccc(C(C)C)cc4)c3)CC2)c1C | · | · | -6% | · | -3% | ·
COc1ccccc1N1CCN(C(=O)c2cnn(-c3ccc(C)c(C)c3)c2C2CCN(C(=O)OC(C)(C)C)CC2)CC1 | · | · | 0% | · | 4% | ·
CN(Cc1ccco1)c1ncnc2ccc(-c3cccc(NS(C)(=O)=O)c3)cc12 | · | · | -12% | · | ? | ·
Oc1ccc(C(=S)N2CCCCCC2)cc1 | -9 | 19% | -3% | ? | 7% | 7%
Cc1nn(CC(=O)Nc2cccc(O)c2)c(=O)c2ccccc12 | 1 | · | · | -4% | · | ·
N#CC(CCc1ccc([N+](=O)[O-])cc1)(CCc1ccc([N+](=O)[O-])cc1)C(N)=O | -85* | ? | · | -14% | 3% | ?
CC(/C=C/C=C(\C)C(=O)O[C@@H]1O[C@H](CO[C@@H]2O[C@H](CO)[C@@H](O)[C@H](O)[C@H]2O)[C@@H](O)[C@H](O)[C@H]1O)=C\C=C\C=C(C)\C=C\C=C(/C)C(=O)O[C@@H]1O[C@H](CO[C@@H]2O[C@H](CO)[C@@H](O)[C@H](O)[C@H]2O)[C@@H](O)[C@H](O)[C@H]1O | · | · | 8% | · | 12% | ·
CCn1c(COc2ccccc2)nnc1SCC(=O)NC1CC1 | 9 | -14% | 1% | -8% | 12% | -1%
CC1CC=CC2C1C(=O)N(Cc1ccccc1)C2c1ccc(F)c(-c2ccc(N(C)C)cc2)c1 (stereo not drawn) | · | · | · | · | -5% | ·
N#CC1=C(N)SC(N)=C(C#N)C1c1ccnc2ccccc12 | -74* | ? | -3% | ? | -18% | ?
CCc1ccccc1NC(=O)Nc1ccc2c(c1)N(CC)C(=O)c1ccccc1S2 | · | · | -2% | · | 5% | ·
COc1ccc(NC(=O)c2cc(-c3ccc(C)o3)nc3ccccc23)cc1OC | -53* | -18% | -22% | ? | -25% | -3%
SMILES | PI5P4K alpha inh | Rango release inh | KAT2A inh | PLK1 PBD inh | VDR inh | Rango-impB inh
O=C(O)Cn1nc(-c2ccc(F)cc2)oc1=O | -17 | 10% | -6% | 24µM* | ? | 2%
O=C(CSc1nc(-c2ccccc2)c(-c2ccccc2)[nH]1)NCc1ccco1 | · | -3% | -9% | 21µM* | ? | -1%
Fc1ccc(Nc2nc(NCc3ccco3)nc3nccnc23)cc1 | · | · | · | · | -7% | ·
COc1ccc(OC)c(/C=C/c2[nH]c(=O)[nH]c(=O)c2[N+](=O)[O-])c1 | -77* | -5% | -12% | -3% | ? | -2%
CC(C)=CCC/C(C)=C/COc1c2ccoc2cc2oc(=O)ccc12 | · | · | · | · | -29% | ·
CCOc1ccc(NS(=O)(=O)c2ccc(N)cc2)cc1 | · | -13% | -6% | -7% | -3% | 5%
Nc1nc(Nc2cccc(Cl)c2)nc(NCCO)c1[N+](=O)[O-] | -63* | -4% | 0% | -6% | 13% | -1%
C=CCN1C(=O)C(O)(CC(=O)c2ccc(OC)cc2OC)c2cc(Br)ccc21 (stereo not drawn) | ? | -9% | -5% | 8.4µM* | -27% | 0%
CCN(c1ccc(OC)cc1)S(=O)(=O)c1ccc2[nH]c3c(c2c1)CCCCC3 | · | · | -26% | · | 4% | ·
C#Cc1ccc2c(c1)C(=O)N(C)Cc1c(C(=O)OCCCOC(=O)c3ncn4c3CN(C)C(=O)c3cc(C#C)ccc3-4)ncn1-2 | · | · | 36% | · | 2% | ·
COc1ccc(C)cc1NC(=O)N1CCC(CN2CCOCC2)CC1 | · | · | -5% | · | 6% | ·
COc1ccc(CCN2C(=O)CC(Cc3ccc(C)cc3)C2=O)cc1OC (stereo not drawn) | -69* | -2% | -9% | 12µM* | ? | -4%
Cc1cccc(NC(=O)C(NS(=O)(=O)c2ccc3c(c2)oc(=O)n3C)C(C)C)c1 (stereo not drawn) | · | · | -3% | · | 0% | ·
O=C(Nc1ccccc1)C(Cl)C(=O)c1ccccc1 (stereo not drawn) | -2 | 8% | -9% | 1.5µM* | ? | -1%
O=S(=O)(c1ccccc1C(F)(F)F)N1CCN(c2nc(-c3cccs3)nc3ccccc23)CC1 | · | · | · | · | 2% | ·
CCOc1ccc(C(=O)c2cn(CC(=O)Nc3ccc(F)cc3)c3cc4c(cc3c2=O)OCCO4)cc1 | · | · | -2% | · | -11% | ·
